# Rows were chosen to be rich in hits. Some 5% of all compounds tested hit in one or more screens of this group.
# Vaccinia Venus – inhibitors of vaccinia virus (Venus reporter) | Vaccinia virus Venus reporter expression, fluorescence | Potency, µM (doses to about 36.5 µM), inactives show at the highest dose activity change, negative = inhibition, most hits filed as inhibitors | actives 0.46% (n = 330,000); calls by dose curve; tested in A549 cells; further: potency means the concentration at half of the fitted maximal effect; nearly all actives have a fitted effect of over 30% in size
# VACV mCherry inh – inhibitors of vaccinia virus infection (mCherry reporter signal); Vaccinia virus mCherry reporter infection, fluorescence; Potency, µM (doses to about 36.5 µM), for inactives: top-dose activity change, negative = inhibition, most hits filed as inhibitors; AID 720579; actives 0.63% (n = 310,000); calls by dose curve; tested in A549 cells; further: potency means the concentration at half of the fitted maximal effect; nearly all actives have a fitted effect of over 35% in size
# LmPK inhibitor – blocks Leishmania mexicana pyruvate kinase activity; Potency, µM (titrated, usually from 57.5 µM), for inactives: at the highest dose activity change, negative = inhibition, most hits filed as inhibitors; AID 1721; Q27686; actives 0.37% (n = 290,000); purified LmPK, Kinase-Glo ATP luminescence, 1 h; further: potency means the concentration at half of the fitted maximal effect
# Target sequence (Q27686 whole entry, looked up): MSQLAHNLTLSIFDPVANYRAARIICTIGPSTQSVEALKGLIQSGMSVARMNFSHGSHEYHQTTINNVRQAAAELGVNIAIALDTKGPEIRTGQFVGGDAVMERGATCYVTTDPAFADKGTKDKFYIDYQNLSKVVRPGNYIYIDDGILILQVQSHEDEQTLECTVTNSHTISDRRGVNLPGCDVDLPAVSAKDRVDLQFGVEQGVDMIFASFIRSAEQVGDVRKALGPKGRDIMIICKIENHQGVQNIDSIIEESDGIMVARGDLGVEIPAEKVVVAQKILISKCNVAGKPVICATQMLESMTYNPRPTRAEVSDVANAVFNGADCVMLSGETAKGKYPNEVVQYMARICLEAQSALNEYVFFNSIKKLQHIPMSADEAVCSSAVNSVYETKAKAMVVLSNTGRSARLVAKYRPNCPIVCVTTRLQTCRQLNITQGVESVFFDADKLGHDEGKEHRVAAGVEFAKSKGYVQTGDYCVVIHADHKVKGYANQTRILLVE
#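 Screened at intermediate enzyme activity to detect both inhibitors and activators: LmPK at 0.1 nM, with a 0.5 nM enzyme column as activation reference. PEP 0.5 mM, ADP 0.1 mM; ATP detected by luminescence after 1 h.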
# HCMV antiviral – human cytomegalovirus inhibition. HFF cells, HCMV-luciferase reporter, 72 h; hits give low values. activity change, negative = inhibition, % at 57.5 µM. actives 4.5% (n = 410,000); in the data active means activity change below about -60%; inconclusive means no clear call, values can overlap the other calls; inactive means above about -39%
#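 Compounds were evaluated in HFFs infected with an HCMV luciferase reporter virus (MOI 1 PFU/cell). Luciferase in lysates collected 72 h post infection served as the replication measure.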
# TbPYK inhibitor – T. brucei pyruvate kinase inhibition; Q57TT1; TbPYK enzyme, Kinase-Glo Plus ATP luminescence, 45 min; Potency, µM (doses to about 76.8 µM), inactives show at the top dose activity, negative = inhibition, usual class: inhibitors; actives 0.12% (n = 410,000); AID 624173; further: potency means the concentration at half of the fitted maximal effect; nearly all actives have a fitted effect of over 50% in size
#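 TbPYK + substrate in 50 mM TEA pH 7.2, 100 mM KCl, 10 mM MgCl2, 0.05% BSA, 0.01% Tween-20; cpd pinned; ADP 130 uM final; 45 min RT; Kinase-Glo Plus 10 min; luminescence endpoint.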
# Active calls of the source: *; i = inactive; ? = inconclusive; . = not tested or not shown; + = active, no number; ! = not confirmed by another sample. Unless noted, the call rests on the fitted dose curve; in most records, active means well fitted curve in the direction sought with a large enough effect; inconclusive means small, poorly fitted or top-dose-only effect, or another doubt; inactive means no such curve, though single readings can be large; an effect the other way counts as inactive or inconclusive. On the % scale 0 is the no-effect control and ±100 the full control effect.
SMILES,Vaccinia Venus,VACV mCherry inh,LmPK inhibitor,HCMV antiviral,TbPYK inhibitor
C/C(=N\NC(=O)c1nnn(-c2nonc2N)c1-c1ccccc1)c1ccccc1O,?,2µM*,-3%,-89*,3%
Cc1cccc(OCC(=O)Nc2ccc(Cl)c(-c3nc4ncccc4o3)c2)c1C,-20%,-22%,.,-23,5%
CC(C)c1ccc(S(=O)(=O)NCc2ccc3c(c2)OCO3)cc1,-8%,i,-1%,18,1%
CC(=NNC(=S)N1CC2CCC(CC2)C1)c1cccc(C)n1,?,4µM*,.,-83*,-19%
O=C(NCCc1c[nH]c2ccccc12)/C(=C\c1cccnc1)NC(=O)c1ccccc1F,-21%,?,0%,5,-1%
O=C(OCc1ccc(Br)cc1)c1cnc(Cl)c(Cl)c1,-16%,-3%,8%,-60*,0%
CCNc1nc(NCC)nc(N(n2cnnc2)S(=O)(=O)c2ccc(C)cc2)n1,-20%,i,-1%,-25,-7%
CCn1c(SCc2ccc(C#N)cc2)nnc1-c1ccc(S(=O)(=O)N2CCCCC2)cc1,.,.,3%,-70*,-17%
COc1ccccc1CNC(=O)CSc1ccc(Br)cc1,-4%,-1%,0%,?,4%
COc1ccc(C2C=C(c3ccc(Cl)c(Cl)c3)Nc3ncnn32)cc1 (stereo not given),-11%,-27%,.,72,3%
O=[N+]([O-])c1ccc(OCCOc2ccccc2/C=N/n2cnnc2)cc1,.,.,-6%,-29,-6%
Brc1ccc(-c2c[n+]3c(n2-c2ccccc2)SCC3)cc1,-5%,0%,1%,-73*,-4%
CC#CC[N+](C)(C)CCCCCCCCCC,-9%,i,-1%,-65*,0%
CCOc1cc(CNc2ccc3c(c2)OCCO3)cc(Br)c1OCC,?,?,-1%,-86*,-1%
CCCCNC(=O)C(NC(=O)c1ccc2ccccc2c1)C(=O)c1ccccc1 (stereo not given),-14%,-23%,.,-64*,.
CSc1nnc(NC(=O)c2nc(S(=O)(=O)Cc3ccccc3)ncc2Cl)s1,-2%,-1%,0%,-102*,-8%
CC1CN(C(=O)c2cc3cc(Cl)ccc3[nH]2)CC(C)O1 (stereo not given),.,.,1%,-13,6%
CCOC(=O)C(C(=O)NCCCN1CCOCC1)C1CCCCC1 (stereo not given),7%,-6%,-2%,-105*,0%
CCOC(=O)c1c(C)[nH]c(C)c1S(=O)(=O)N(C)CC(=O)N(C)Cc1ccccc1,.,.,7%,-21,7%
S=C(NCCCc1ccccc1)Nc1ccccc1Cl,0%,-17%,-4%,-60*,-2%
Cc1occc1C(=O)Nc1cc(C(C)(C)C)on1,.,.,13µM*,115,?
CCN(CC)c1ccc(/C=N/NC(=O)c2ccco2)c(O)c1,.,.,-15%,-103*,1%
Cc1cc(NCCc2c[nH]c3ccccc23)ccc1Nc1cccnc1,.,.,.,-87*,.
Nc1nc(-c2ccccc2)cc(-c2ccccc2O)n1,11µM*,?,-2%,-96*,2%
Cc1nn(Cc2ccccc2Cl)c(C)c1C(=O)N(C)CC(=O)Nc1cccc(F)c1,.,.,.,?,0%
SMILES,Vaccinia Venus,VACV mCherry inh,LmPK inhibitor,HCMV antiviral,TbPYK inhibitor
C/C(=N\Nc1nc(C)cc(-c2ccccc2)n1)c1ccc(F)cc1,.,.,-1%,-26,-6%
CN(C)c1cccc(NC(=O)C2Cc3c(-c4ccccc4Oc4ccccc4)ccnc3O2)c1 (stereo not given),-11%,-24%,.,-83*,0%
Cc1ccc(CCNc2ncnc(Cl)c2N)cc1,-7%,?,.,-84*,6%
COc1ccc(C(=O)Nc2ccc(N3CCOCC3)cc2)cc1S(=O)(=O)N1CCOCC1,-11%,i,.,-13,2%
C=C(C)C(O)CC/C(C)=C/Cc1c(O)ccc(C(=O)/C=C/c2ccc(O)cc2)c1O (stereo not given),0%,-15%,.,-67*,-3%
CCOC(=O)N1CCN(CCC(=O)Nc2cc([N+](=O)[O-])ccc2OC)CC1,-4%,-8%,0%,-4,2%
O=C(NC1CCCCC1)c1ccc(S(=O)(=O)NCc2cccnc2)cc1,-17%,-19%,0%,-61*,-11%
COc1ccc(-c2csc3ncnc(N4CCN(c5ccccc5OC)CC4)c23)cc1,-3%,i,5%,-17,-1%
COc1ccc(OC)c(N/C(=N/C(=S)Nc2ccccc2)Nc2nc(C)cc(C)n2)c1,.,.,11%,-36,2%
COc1cc(OC)c(C(=O)C=Cc2ccc(OC)c(OC)c2)c(OC)c1,?,10µM*,.,?,3%
Cc1cc(C)c(NC(=O)C(C)n2c(=O)cc(C)c3c(C)nn(-c4ccccc4)c32)c(C)c1 (stereo not given),1%,-8%,.,-7,4%
O=C(CCCN1C(=O)/C(=C\c2cccs2)SC1=S)Nc1ccc(O)cc1,?,?,-2%,-99*,3%
COc1cccc(C(C)(O)c2nc(-c3cccc(C(C)C)c3)cs2)c1 (stereo not given),-24%,-2%,.,-20,2%
CCOC(=O)[C@]12Cc3c(cc(OC)c(OC)c3OC)[C@H]1N(C(C)C)C(=O)c1ccccc12,-9%,-4%,.,-100*,4%
Cc1ccnc(NC(=O)c2cc3ccccc3o2)c1,-4%,i,.,-5,-17%
O=S(=O)(NCCc1nnc2ccc(SCc3ccc(C(F)(F)F)cc3)nn12)c1ccccc1,-13%,-19%,.,-39,-1%
CN1C2C=C(N(CCc3ccccc3)C(=O)c3ccc(Cl)cc3)CC1CC2 (stereo not given),-7%,-15%,6%,-36,6%
CN(C)C(CNC(=O)c1oc2ccccc2c1CSc1ncn[nH]1)c1ccco1 (stereo not given),-2%,-6%,2%,?,6%
COc1ccc(/C(C)=N/Nc2nc(C)cc(-c3ccccc3)n2)cc1,-29%,?,.,-94*,-1%
C/C(=N/NC(=O)c1cc2ccccc2cc1O)c1ccco1,.,.,-25%,-73*,-11%
Cc1[nH]c2ccccc2c1Cc1n[nH]c(=S)n1C,-5%,-18%,-1%,-14,?
COc1cccc(NC(=S)N(Cc2ccccn2)Cc2ccccc2Cl)c1,-9%,-15%,2%,-60*,2%
CC(=O)Nc1ccc2nc(NC(=O)c3ccc([N+](=O)[O-])s3)sc2c1,.,.,2%,.,.
O=C(Nc1ccc([N+](=O)[O-])cc1)Nc1ccc(Cl)cc1F,-4%,-9%,2%,-99*,3%
Nc1c(C(=O)N2CCOCC2)sc2nc(N3CCOCC3)c3c(c12)CCCC3,.,.,-26%,-19,16µM*
O=C(c1ccc2c(c1)N(Cc1ccccc1)C(=O)c1ccccc1S2)N1CCCC1,-18%,9%,1%,13,2%
Cc1ccc(C)c(NC(=O)C(=O)NCCc2csc3nc(-c4ccccc4C)nn23)c1,14%,11%,.,-68*,2%
O=c1c2cnn(-c3ccccc3)c2nc(-c2cccs2)n1-c1ccc(Cl)cc1,0%,-4%,1%,-23,3%
COc1ccccc1NC(=O)CSc1oc(-c2ccccc2)nc1S(=O)(=O)c1ccc(C)cc1,-12%,-22%,.,-16,1%
O=C(c1ccc(F)cc1)N1CCN2C(=O)c3ccccc3C12c1ccc(Cl)cc1 (stereo not given),-14%,i,0%,-64*,0%
